GPR151 activ: activators of human GPR151, primary screen, cell-based, PathHunter beta-arrestin, luminescence | PathHunter beta-arrestin GPR151 cells | activation, % at 11.2 µM | AID 1508602, 2020 | 650,000 tested, 1% active; in the data active = activation above about 4.9%
TEAD-YAP block: TEAD-YAP interaction inhibition, primary screen, TEAD-YAP interaction inhibitor project, luminescence, HEK-TIYL cells; TEAD-Gal4/YAP UAS-luciferase luminescence; inhibition, % at 9.12 µM; 640,000 tested, 1.4% active; in the data active = inhibition above about 32%
MITF primary: MITF inhibitors, primary screen, biochemical, AlphaScreen, human. AlphaScreen MITF homodimerization, bead proximity signal. 650,000 tested, 0.91% active. Microphthalmia-associated transcription factor (Homo sapiens), O75030. inhibition, % at 2.6 µM. AID 1259374, 2018; in the data active = inhibition above about 50%
Target sequence (O75030 whole entry, looked up): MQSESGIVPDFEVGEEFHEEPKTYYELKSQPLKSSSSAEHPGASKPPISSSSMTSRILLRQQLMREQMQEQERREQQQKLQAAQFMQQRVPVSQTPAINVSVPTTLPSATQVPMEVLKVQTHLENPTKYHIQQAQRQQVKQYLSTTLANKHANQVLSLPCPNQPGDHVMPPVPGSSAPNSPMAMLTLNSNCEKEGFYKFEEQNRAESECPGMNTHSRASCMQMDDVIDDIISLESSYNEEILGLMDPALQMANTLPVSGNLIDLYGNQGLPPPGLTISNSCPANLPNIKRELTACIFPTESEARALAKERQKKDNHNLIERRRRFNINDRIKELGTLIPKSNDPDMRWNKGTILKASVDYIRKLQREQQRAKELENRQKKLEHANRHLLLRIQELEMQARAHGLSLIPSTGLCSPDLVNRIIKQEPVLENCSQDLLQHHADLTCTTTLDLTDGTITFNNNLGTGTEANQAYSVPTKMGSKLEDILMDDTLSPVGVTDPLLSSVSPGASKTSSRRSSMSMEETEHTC
FBW7 act: FBW7 E3 ligase activators, primary screen, biochemical, AlphaScreen, human. AID 1259310, 2017. AlphaScreen FBW7–phospho-cyclin E peptide binding, activator screen. 650,000 tested, 0.13% active. normalized activity (activation), % at 26.1 µM. F-box/WD repeat-containing protein 7 (Homo sapiens), Q969H0; in the data active = normalized activity above about 1.9%;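 note: purified mutant Fbw7 with reduced substrate affinity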
GPR151 conf act: GPR151 activators, triplicate retest, confirmation, cell-based, PathHunter beta-arrestin, luminescence; shares compounds with GPR151 activ; GPR151 PathHunter beta-arrestin cells, 90 min; % of EA-reagent control over plate median; activation, % at 11.2 µM; 6,700 tested, under 10 active;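 active = mean percent activation across replicates above the confirmation screen cutoff of 4.91%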
GPR119 counter: GPR119 activators in beta-arrestin cells, counter-screen for GPR151 activator project, cell-based, PathHunter beta-arrestin, luminescence, triplicate. 6,700 tested, 0.3% active. activation, % at 11.2 µM. 90 min; 0 = compound-well median, 100 = enzyme-acceptor control. shares compounds with GPR151 activ;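 active = mean percent activation in the counterscreen above 29.09%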;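 note: counterscreen on off-target GPR119 to flag nonselective hits from the GPR151 activator screen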
Each line names hits and unclear results; the compound was inactive in the other large screens (follow-up assays come after a bar, where shown); ! = not active in a repeat. An excerpt weighted towards active compounds, which were near 3.5% of everything screened.

Cc1ccc(NC(=O)C(Cc2ccccc2)N2C(=O)C3C4C=CC(C4)C3C2=O)cc1 (centres undefined)	none
Cc1ccc(C(=O)/C=C/c2ccc(-c3cccc(C(F)(F)F)c3)o2)cc1	none
CCOC(=O)C1CCCN(C(=O)c2cccc(-n3c(=S)[nH]c4cc(Cl)ccc4c3=O)c2)C1 (centres undefined)	GPR151 activ 6.6 | GPR151 conf act inactive | GPR119 counter inactive
CCCOc1ccc(N2C(=O)C3C(C2=O)C2(C)CC3(C)CC2=O)cc1 (centres undefined)	GPR151 activ 7.8 | GPR151 conf act inactive | GPR119 counter inactive
COc1ccc(COC(=O)C2=C(C)NC3=C(C(=O)CCC3)C2c2ccc(OC)c(O)c2)cc1 (centres undefined)	GPR151 activ 5.0! | GPR151 conf act inactive | GPR119 counter inactive
Fc1ccc(-c2n[nH]c(=S)n2CCN2CCOCC2)cc1	none
CC(C)CCNC(=O)C1CCN(C(=O)c2sccc2-n2cccc2)CC1	none
COC(=O)c1ccc(C2C3=C(CC(c4ccccc4)CC3=O)Nc3ccccc3N2C(C)=O)cc1 (centres undefined)	none
CN(Cc1nc(-c2cccnc2)no1)S(=O)(=O)c1ccc2ccccc2c1	GPR151 activ 5.1 | GPR151 conf act inactive | GPR119 counter inactive
Cc1nc2c3ccccc3nc(SCC(=O)Nc3ccc(Br)cc3)n2n1	none
C[C@@H](Cn1nc(-c2cccs2)oc1=O)NC(=O)C(C)(C)C	none
Cc1cccc(Cc2c(C)nc3c(C(=O)NCC4CCCO4)cnn3c2C)c1 (centres undefined)	GPR151 activ 5.1 | GPR151 conf act inactive | GPR119 counter inactive
O=C1N[C@@H](Cc2c[nH]c3ccccc23)C(=O)N2CCN(C(=O)c3ccc(F)cc3)C[C@H]12	GPR151 activ 6.4 | GPR151 conf act inactive | GPR119 counter inactive
Cc1cccc(C)c1-n1c(=S)sc2c(=O)n(-c3ccccc3)c(SCC(=O)c3ccccc3)nc21	GPR151 activ 6.1 | GPR151 conf act inactive | GPR119 counter inactive
Cc1cc(=O)[nH]c(N/N=C/C=C2\N(C)c3ccccc3C2(C)C)n1	GPR151 activ 5.0 | GPR151 conf act inactive | GPR119 counter inactive
Cc1cccc2cc3c(nc12)OCC(=O)N(Cc1ccc(F)cc1)C3	none
CCC(=O)N1CCN=C1SCc1cccc(Cl)c1	none
O=C(Nc1nc(-c2cccs2)cs1)c1ccc(Br)cc1	none
CN1C(=O)/C(=C2/Sc3ccccc3N2C)SC1=Nc1ccc(O)cc1	GPR151 activ 6.4 | GPR151 conf act inactive | GPR119 counter inactive
COc1ccc([N+](=O)[O-])cc1NC(=O)c1sc2ncnc(N3CCC(C)CC3)c2c1C	GPR151 activ 13 | GPR151 conf act inactive | GPR119 counter inactive
CC(=O)Nc1ncc2c(n1)CC(C)(C)CC2=O	none
CCOc1cc(NC(=O)C2CCCO2)c(OCC)cc1NC(C)=O (centres undefined)	GPR151 activ 15 | GPR151 conf act inactive | GPR119 counter inactive
Cc1cccc(CN2CCN(C(=O)c3cccc(Cl)c3)CC2)c1	none
COc1cc(-c2cc(=O)c3cc(O)ccc3o2)cc(OC)c1OC	none
O=C(NC1CCSC1=O)C1CN(C(=O)c2ccc(F)c(F)c2)C1 (centres undefined)	GPR151 activ 8.2 | GPR151 conf act inactive | GPR119 counter inactive
CCOC(=O)c1sc(NC(=O)CSc2nnc(CNC(=O)c3ccco3)n2-c2ccccc2OC)c(C(=O)OCC)c1C	GPR151 activ 8.7 | GPR151 conf act inactive | GPR119 counter inactive
O=C1CCCN1CCCNc1nc(NCc2cccnc2)nc2c1ncn2CCN1CCCC1=O	GPR151 activ 6.7 | GPR151 conf act inactive | GPR119 counter inactive
COCCNC(=O)c1cnn2c(C)c(Cc3ccccc3F)c(C)nc12	none
COc1ccc(CNC2C3CC4CC(C3)CC2C4)c(OC)c1 (centres undefined)	GPR151 activ 5.6 | GPR151 conf act inactive | GPR119 counter inactive
COc1ccc(/C=N/NC(=O)C(=O)Nc2cccc(Cl)c2)cc1OC	GPR151 activ 7.4 | GPR151 conf act inactive | GPR119 counter inactive
CC(CCc1ccccc1)NC(=O)Cn1c(CO)nc2ccccc21 (centres undefined)	GPR151 activ 6.2 | GPR151 conf act inactive | GPR119 counter inactive

High-throughput results (PubChem)
